# Results taken from PubChem BioAssay.
# Values without a mark were called inactive. For part of these data: Results with a measured potency or affinity are listed apart. Activity calls are given as the source filed them. Unless noted, how the calls were made is not given here.
# Experiments:
# [1] = antimalarial activity against Dd2 strain (AID 2302;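 active means growth inhibition above 50% at the single 2 µM test dose, taken to imply half-maximal potency below 2 µM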;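 further: 0% = DMSO untreated growth and 100% = chloroquine plus artemisinin killed control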); conditions: P. falciparum Dd2 in RBCs, LDH growth readout, 72 h; at 2 µM; stronger effect = higher value
# [2] = HepG2 cytotoxicity, primary screen, cytotoxicity control for P. falciparum antimalarial project, cell-based, ATP luminescence (AID 2303;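 active means inhibition above 50%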;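 further: 0% = DMSO wells and 100% = digitonin-killed cells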); conditions: HepG2 viability, 24-48 h, at 10 µM, stronger effect = higher value
# [3] = molecular target: L-lactate dehydrogenase (Plasmodium falciparum (isolate CDC / Honduras)) (UniProt Q27743); test: PfLDH activity inhibition – cell lysate, 3D7 strain, counter-screen for P. falciparum growth inhibition project (AID 2304);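 further: 0% = vehicle and 100% = reference inhibitor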; conditions: P. falciparum 3D7 crude extract, LDH APAD/NBT absorbance; at 2 µM; stronger effect = higher value
# Sequence of L-lactate dehydrogenase (Plasmodium falciparum (isolate CDC / Honduras)) (Q27743 whole entry, looked up): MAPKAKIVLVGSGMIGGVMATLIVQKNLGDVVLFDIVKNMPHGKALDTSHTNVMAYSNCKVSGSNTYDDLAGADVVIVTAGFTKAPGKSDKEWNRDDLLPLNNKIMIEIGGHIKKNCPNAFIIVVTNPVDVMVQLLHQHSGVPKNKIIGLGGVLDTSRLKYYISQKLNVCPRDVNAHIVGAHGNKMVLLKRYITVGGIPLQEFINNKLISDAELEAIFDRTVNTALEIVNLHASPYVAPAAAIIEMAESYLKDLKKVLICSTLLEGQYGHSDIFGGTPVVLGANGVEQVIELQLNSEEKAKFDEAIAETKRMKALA
# [4] = inhibition of 3D7 malaria parasite growth – strain 3D7 (AID 2306);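 further: 0% = DMSO wells and 100% = chloroquine plus artemisinin control wells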; conditions: P. falciparum 3D7 erythrocytic growth, LDH absorbance, 72 h; at 2 µM; stronger effect = higher value
# [5] = molecular target: Calcium-dependent protein kinase 1 (Plasmodium falciparum (isolate 3D7)) (UniProt P62344); test: PfCDPK1 kinase inhibitors, biochemical, TCAMS library (AID 1159585; cut-off not given, nearly all actives have IC50 up to about 0.98 µM;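 further: inhibitors leave more ATP so luminescence rises with inhibition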); conditions: recombinant PfCDPK1, Kinase-Glo ATP depletion luminescence
# Sequence of Calcium-dependent protein kinase 1 (Plasmodium falciparum (isolate 3D7)) (P62344 whole entry, looked up): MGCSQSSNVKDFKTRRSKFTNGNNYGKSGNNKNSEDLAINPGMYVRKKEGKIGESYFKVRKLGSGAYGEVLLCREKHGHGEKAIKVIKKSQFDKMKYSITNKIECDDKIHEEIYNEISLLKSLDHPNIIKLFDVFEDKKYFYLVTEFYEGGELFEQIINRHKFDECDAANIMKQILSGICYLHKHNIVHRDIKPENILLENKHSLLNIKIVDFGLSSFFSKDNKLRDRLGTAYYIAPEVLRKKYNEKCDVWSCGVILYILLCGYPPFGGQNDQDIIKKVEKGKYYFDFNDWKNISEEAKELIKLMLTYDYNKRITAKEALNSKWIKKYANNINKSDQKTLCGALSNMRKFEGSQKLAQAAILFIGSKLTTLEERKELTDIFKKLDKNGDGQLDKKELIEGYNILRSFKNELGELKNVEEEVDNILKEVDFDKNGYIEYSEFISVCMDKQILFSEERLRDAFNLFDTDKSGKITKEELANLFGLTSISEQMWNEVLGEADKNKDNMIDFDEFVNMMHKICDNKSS
# [6] = molecular target: Plasmodium falciparum protein kinase 6 (PK6, PF3D7_1337100) (UniProt Q8IDW1); test: PfPK6 kinase inhibitors, biochemical, TCAMS library (AID 1159586); conditions: recombinant PfPK6, Kinase-Glo ATP depletion luminescence
# Sequence of Plasmodium falciparum protein kinase 6 (PK6, PF3D7_1337100) (Q8IDW1 1-305): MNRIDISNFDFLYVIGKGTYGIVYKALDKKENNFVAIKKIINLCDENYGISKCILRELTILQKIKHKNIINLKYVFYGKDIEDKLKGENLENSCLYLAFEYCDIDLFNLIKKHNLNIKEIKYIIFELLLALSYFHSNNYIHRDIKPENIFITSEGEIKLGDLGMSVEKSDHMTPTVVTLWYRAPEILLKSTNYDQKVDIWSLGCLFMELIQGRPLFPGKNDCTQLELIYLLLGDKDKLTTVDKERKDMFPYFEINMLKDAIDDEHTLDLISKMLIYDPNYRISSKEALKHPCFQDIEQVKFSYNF
# [7] = molecular target: Protein kinase 7 (PK7), Plasmodium falciparum 3D7 (PF3D7_0213400) (UniProt Q7YTF7); test: inhibition of Plasmodium PK7 catalytic activity – biochemical, TCAMS antimalarial set, Kinase-Glo luminescence (AID 1159587); conditions: recombinant PfPK7, Kinase-Glo ATP depletion luminescence
# Sequence of Protein kinase 7 (PK7), Plasmodium falciparum 3D7 (PF3D7_0213400) (Q7YTF7 1-343): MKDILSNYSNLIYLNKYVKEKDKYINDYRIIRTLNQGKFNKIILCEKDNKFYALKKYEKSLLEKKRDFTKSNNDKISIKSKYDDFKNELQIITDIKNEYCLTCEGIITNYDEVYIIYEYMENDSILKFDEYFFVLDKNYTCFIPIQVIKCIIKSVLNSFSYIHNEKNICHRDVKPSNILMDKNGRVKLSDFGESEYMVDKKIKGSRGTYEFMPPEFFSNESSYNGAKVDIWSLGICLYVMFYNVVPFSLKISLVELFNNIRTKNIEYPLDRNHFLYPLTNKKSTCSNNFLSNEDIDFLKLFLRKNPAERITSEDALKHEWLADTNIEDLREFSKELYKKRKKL
# [8] = molecular target: Calcium-dependent protein kinase 4 (Plasmodium falciparum (isolate 3D7)) (UniProt Q8IBS5); test: PfCDPK4 kinase inhibitors, biochemical, TCAMS library (AID 1159588; cut-off not given, nearly all actives have IC50 up to about 0.91 µM); conditions: recombinant PfCDPK4, Kinase-Glo ATP depletion luminescence
# Sequence of Calcium-dependent protein kinase 4 (Plasmodium falciparum (isolate 3D7)) (Q8IBS5 whole entry, looked up): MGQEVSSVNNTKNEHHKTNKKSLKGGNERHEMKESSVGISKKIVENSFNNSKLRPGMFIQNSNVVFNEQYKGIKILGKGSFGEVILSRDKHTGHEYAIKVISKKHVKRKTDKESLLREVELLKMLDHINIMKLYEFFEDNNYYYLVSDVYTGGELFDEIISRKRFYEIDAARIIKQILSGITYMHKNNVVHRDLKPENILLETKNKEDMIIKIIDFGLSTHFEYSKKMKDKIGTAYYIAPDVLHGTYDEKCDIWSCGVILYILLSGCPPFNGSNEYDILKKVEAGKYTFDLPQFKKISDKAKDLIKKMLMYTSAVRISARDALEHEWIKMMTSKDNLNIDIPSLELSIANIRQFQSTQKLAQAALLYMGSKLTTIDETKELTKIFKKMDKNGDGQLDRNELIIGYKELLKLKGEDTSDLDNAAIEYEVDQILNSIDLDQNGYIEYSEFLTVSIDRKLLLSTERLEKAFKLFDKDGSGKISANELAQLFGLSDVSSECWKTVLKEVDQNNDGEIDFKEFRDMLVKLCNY
Structure (SMILES),growth inhibition [1],inhibition [2],inhibition [3],growth inhibition [4],outcome [5],outcome [6],outcome [7],outcome [8]
CN1CCC(N2CCN(Cc3cccc(-c4ccc(-c5nc6ccccc6[nH]5)cc4)c3)CC2)CC1,99% (active),56% (active),-7%,100% (active),inactive,inactive,inactive,inactive
COc1cc2nc(NCCc3ccccc3)nc(N(C)Cc3ccccc3)c2cc1OC,58% (active),31%,-6%,96% (active),inactive,inactive,inactive,inactive
Nc1ncc(Cc2cc(Cl)c(N)c3ncccc23)c(N)n1,95% (active),5%,1%,89% (active),inactive,inactive,inactive,inactive
